Measured values taken from paper PMC11006913.
Residue numbers refer to the chain shown, from its start.

biological target: HOXC9 (Homo sapiens, UniProt P31274 178-260); experiment: PBM; 200 nM protein, PBS; settings: dsDNA, one strand shown
Sequence (P31274 178-260): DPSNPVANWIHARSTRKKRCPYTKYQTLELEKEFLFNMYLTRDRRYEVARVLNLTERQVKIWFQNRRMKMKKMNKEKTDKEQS

In order of falling binding signal:
1. ATTTACGA  12.6 upbm affinity estimate (log intensity, higher = more binding, comparable within an allelic series)
2. ATATTGAC  11.1 upbm affinity estimate (log intensity, higher = more binding, comparable within an allelic series)
3. TAAGATGA  10.7 upbm affinity estimate (log intensity, higher = more binding, comparable within an allelic series)
4. CCAGTCGG  9.93 upbm affinity estimate (log intensity, higher = more binding, comparable within an allelic series)
5. CCCCTCAC  9.72 upbm affinity estimate (log intensity, higher = more binding, comparable within an allelic series)
6. CCGGGAGC  9.61 upbm affinity estimate (log intensity, higher = more binding, comparable within an allelic series)
7. CCGGCTAG  9.55 upbm affinity estimate (log intensity, higher = more binding, comparable within an allelic series)
8. CAAGCTCG  9.49 upbm affinity estimate (log intensity, higher = more binding, comparable within an allelic series)

biological target: MSX2 (Homo sapiens, UniProt P35548 130-214, R199I); experiment: PBM; 200 nM protein, PBS; settings: dsDNA, one strand shown
Sequence (P35548 130-214 R199I): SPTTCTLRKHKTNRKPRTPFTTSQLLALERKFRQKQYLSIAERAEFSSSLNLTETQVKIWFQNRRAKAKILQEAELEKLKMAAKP

In order of rising binding signal:
1. CCGGCTAG  9.38 upbm affinity estimate (log intensity, higher = more binding, comparable within an allelic series)
2. AGCCCTCC  9.53 upbm affinity estimate (log intensity, higher = more binding, comparable within an allelic series)
3. CGCGGTGC  9.6 upbm affinity estimate (log intensity, higher = more binding, comparable within an allelic series)
4. GGCGCGCC  9.71 upbm affinity estimate (log intensity, higher = more binding, comparable within an allelic series)

biological target: ALX1 (Homo sapiens, UniProt Q15699 118-204, L144V); experiment: PBM; 200 nM protein, PBS; settings: dsDNA, one strand shown
Sequence (Q15699 118-204 L144V): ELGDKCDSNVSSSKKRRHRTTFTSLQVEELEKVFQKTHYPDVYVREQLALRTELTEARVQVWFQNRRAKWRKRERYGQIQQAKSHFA

In order of falling binding signal:
1. TAATTTAA  11.4 upbm affinity estimate (log intensity, higher = more binding, comparable within an allelic series)
2. CAGACGGC  6.56 upbm affinity estimate (log intensity, higher = more binding, comparable within an allelic series)
3. CCAGTGGG  6.51 upbm affinity estimate (log intensity, higher = more binding, comparable within an allelic series)

biological target: ALX3 (Homo sapiens, UniProt O95076 139-225, N203Q); experiment: PBM; 200 nM protein, PBS; settings: dsDNA, one strand shown
Sequence (O95076 139-225 N203Q): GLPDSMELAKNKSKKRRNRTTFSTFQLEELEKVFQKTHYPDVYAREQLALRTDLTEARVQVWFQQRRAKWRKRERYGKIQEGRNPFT

In order of falling binding signal:
1. TAATTTAA  8.49 upbm affinity estimate (log intensity, higher = more binding, comparable within an allelic series)
2. TAAGATGA  8.17 upbm affinity estimate (log intensity, higher = more binding, comparable within an allelic series)
3. AGCCCTCC  7.79 upbm affinity estimate (log intensity, higher = more binding, comparable within an allelic series)
4. AGCAGCCC  7.76 upbm affinity estimate (log intensity, higher = more binding, comparable within an allelic series)
5. CAGCCTTC  7.71 upbm affinity estimate (log intensity, higher = more binding, comparable within an allelic series)

biological target: T1, PAX4 (Homo sapiens, UniProt O43316 9-242, R200Q); experiment: PBM; 200 nM protein, PBS; settings: dsDNA, one strand shown
T1 sequence: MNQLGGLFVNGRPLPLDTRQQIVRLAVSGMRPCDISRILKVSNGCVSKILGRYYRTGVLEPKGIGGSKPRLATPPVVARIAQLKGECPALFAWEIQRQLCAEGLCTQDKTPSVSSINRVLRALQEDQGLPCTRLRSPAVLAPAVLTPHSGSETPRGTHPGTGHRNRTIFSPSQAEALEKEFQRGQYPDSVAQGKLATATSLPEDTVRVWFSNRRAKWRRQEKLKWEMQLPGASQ

In order of falling binding signal:
1. TAATTTAA  11.9 upbm affinity estimate (log intensity, higher = more binding, comparable within an allelic series)
2. CCGGGAGC  9.33 upbm affinity estimate (log intensity, higher = more binding, comparable within an allelic series)
3. CAGCCTTC  9.32 upbm affinity estimate (log intensity, higher = more binding, comparable within an allelic series)
4. ACCGCCCG  9.24 upbm affinity estimate (log intensity, higher = more binding, comparable within an allelic series)

biological target: HOXC9 (Homo sapiens, UniProt P31274 178-260, R193K); experiment: PBM; 200 nM protein, PBS; settings: dsDNA, one strand shown
Sequence (P31274 178-260 R193K): as the sequence (P31274 178-260) above, with R16K counted along it

In order of falling binding signal:
1. GGTAATAA  12.5 upbm affinity estimate (log intensity, higher = more binding, comparable within an allelic series)
2. ATTTACGA  12.4 upbm affinity estimate (log intensity, higher = more binding, comparable within an allelic series)
3. TAATTTAA  12.2 upbm affinity estimate (log intensity, higher = more binding, comparable within an allelic series)
4. ATATTGAC  11.1 upbm affinity estimate (log intensity, higher = more binding, comparable within an allelic series)
5. TAAGATGA  10.9 upbm affinity estimate (log intensity, higher = more binding, comparable within an allelic series)
6. GGCGCGCC  9.89 upbm affinity estimate (log intensity, higher = more binding, comparable within an allelic series)
7. CCAGTCGG  9.79 upbm affinity estimate (log intensity, higher = more binding, comparable within an allelic series)
8. CTCGCGAG  9.78 upbm affinity estimate (log intensity, higher = more binding, comparable within an allelic series)
9. AGCAGCCC  9.78 upbm affinity estimate (log intensity, higher = more binding, comparable within an allelic series)
10. CGCGGTGC  9.76 upbm affinity estimate (log intensity, higher = more binding, comparable within an allelic series)
11. AGCCCTCC  9.66 upbm affinity estimate (log intensity, higher = more binding, comparable within an allelic series)
12. ACCGCCCG  9.6 upbm affinity estimate (log intensity, higher = more binding, comparable within an allelic series)
13. GACCTCGC  9.57 upbm affinity estimate (log intensity, higher = more binding, comparable within an allelic series)
14. CCCTCCAG  9.54 upbm affinity estimate (log intensity, higher = more binding, comparable within an allelic series)
15. CCGGCTAG  9.53 upbm affinity estimate (log intensity, higher = more binding, comparable within an allelic series)
16. CCCCTCAC  9.5 upbm affinity estimate (log intensity, higher = more binding, comparable within an allelic series)
17. CCGGGAGC  9.49 upbm affinity estimate (log intensity, higher = more binding, comparable within an allelic series)
18. CCAGTGGG  9.48 upbm affinity estimate (log intensity, higher = more binding, comparable within an allelic series)
19. CAGACGGC  9.48 upbm affinity estimate (log intensity, higher = more binding, comparable within an allelic series)
20. GCCCGAGC  9.44 upbm affinity estimate (log intensity, higher = more binding, comparable within an allelic series)
21. CAAGCTCG  9.44 upbm affinity estimate (log intensity, higher = more binding, comparable within an allelic series)
22. CAGCCTTC  9.41 upbm affinity estimate (log intensity, higher = more binding, comparable within an allelic series)

biological target: ALX1 (Homo sapiens, UniProt Q15699 118-204, L144R); experiment: PBM; 200 nM protein, PBS; settings: dsDNA, one strand shown
Sequence (Q15699 118-204 L144R): as the sequence (Q15699 118-204 L144V) above, with V27R counted along it

In order of rising binding signal:
1. CCAGTGGG  6.46 upbm affinity estimate (log intensity, higher = more binding, comparable within an allelic series)
2. CAGACGGC  6.52 upbm affinity estimate (log intensity, higher = more binding, comparable within an allelic series)
3. TAATTTAA  11.1 upbm affinity estimate (log intensity, higher = more binding, comparable within an allelic series)

biological target: T2, PAX4 (Homo sapiens, UniProt O43316 9-242, F177V); experiment: PBM; 200 nM protein, PBS; settings: dsDNA, one strand shown
T2 sequence: T1 sequence with F169V, Q192R

In order of rising binding signal:
1. CAGCCTTC  9.05 upbm affinity estimate (log intensity, higher = more binding, comparable within an allelic series)
2. ACCGCCCG  9.1 upbm affinity estimate (log intensity, higher = more binding, comparable within an allelic series)
3. CCGGGAGC  9.16 upbm affinity estimate (log intensity, higher = more binding, comparable within an allelic series)
4. TAATTTAA  10.6 upbm affinity estimate (log intensity, higher = more binding, comparable within an allelic series)

biological target: HOXA4 (Homo sapiens, UniProt Q00056 201-287); experiment: PBM; 200 nM protein, PBS; settings: dsDNA, one strand shown
Sequence (Q00056 201-287): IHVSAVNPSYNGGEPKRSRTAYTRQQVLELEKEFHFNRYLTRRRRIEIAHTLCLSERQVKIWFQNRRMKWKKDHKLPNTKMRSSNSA

In order of rising binding signal:
1. GAAAACGA  10.9 upbm affinity estimate (log intensity, higher = more binding, comparable within an allelic series)
2. ATATTGAG  10.9 upbm affinity estimate (log intensity, higher = more binding, comparable within an allelic series)
3. CACGATCA  11 upbm affinity estimate (log intensity, higher = more binding, comparable within an allelic series)
4. AAGATTAC  11.1 upbm affinity estimate (log intensity, higher = more binding, comparable within an allelic series)
5. AGTCTTTA  11.2 upbm affinity estimate (log intensity, higher = more binding, comparable within an allelic series)
6. CGCTTAAC  11.2 upbm affinity estimate (log intensity, higher = more binding, comparable within an allelic series)
7. AATAGGTG  11.3 upbm affinity estimate (log intensity, higher = more binding, comparable within an allelic series)
8. ATGACAGC  11.3 upbm affinity estimate (log intensity, higher = more binding, comparable within an allelic series)
9. CATTTGGG  11.3 upbm affinity estimate (log intensity, higher = more binding, comparable within an allelic series)
10. AATCACTG  11.3 upbm affinity estimate (log intensity, higher = more binding, comparable within an allelic series)
11. ATATAACG  11.4 upbm affinity estimate (log intensity, higher = more binding, comparable within an allelic series)
12. GTTCTTAA  11.4 upbm affinity estimate (log intensity, higher = more binding, comparable within an allelic series)
13. AATCGATG  11.7 upbm affinity estimate (log intensity, higher = more binding, comparable within an allelic series)
14. TGATGACA  11.8 upbm affinity estimate (log intensity, higher = more binding, comparable within an allelic series)
15. AATTGTTC  11.9 upbm affinity estimate (log intensity, higher = more binding, comparable within an allelic series)
16. CTAATCTA  12 upbm affinity estimate (log intensity, higher = more binding, comparable within an allelic series)
17. CAATTTAG  12.1 upbm affinity estimate (log intensity, higher = more binding, comparable within an allelic series)

biological target: HOXC10 (Homo sapiens, UniProt Q9NYD6 254-340, K271E); experiment: PBM; 200 nM protein, PBS; settings: dsDNA, one strand shown
Sequence (Q9NYD6 254-340 K271E): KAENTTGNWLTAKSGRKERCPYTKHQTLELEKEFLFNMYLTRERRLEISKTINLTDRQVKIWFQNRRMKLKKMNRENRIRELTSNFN

In order of rising binding signal:
1. CAGCCTTC  9.85 upbm affinity estimate (log intensity, higher = more binding, comparable within an allelic series)
2. GACCTCGC  9.99 upbm affinity estimate (log intensity, higher = more binding, comparable within an allelic series)
3. AGCCCTCC  10 upbm affinity estimate (log intensity, higher = more binding, comparable within an allelic series)
4. CCAGTCGG  10 upbm affinity estimate (log intensity, higher = more binding, comparable within an allelic series)
5. CTCGCGAG  10.1 upbm affinity estimate (log intensity, higher = more binding, comparable within an allelic series)
6. CCCTCCAG  10.1 upbm affinity estimate (log intensity, higher = more binding, comparable within an allelic series)
7. AATTAAAA  11.8 upbm affinity estimate (log intensity, higher = more binding, comparable within an allelic series)
8. ATTTACGA  11.8 upbm affinity estimate (log intensity, higher = more binding, comparable within an allelic series)
9. GGTAATAA  11.9 upbm affinity estimate (log intensity, higher = more binding, comparable within an allelic series)

biological target: MSX2 (Homo sapiens, UniProt P35548 130-214); experiment: PBM; 200 nM protein, PBS; settings: dsDNA, one strand shown
Sequence (P35548 130-214): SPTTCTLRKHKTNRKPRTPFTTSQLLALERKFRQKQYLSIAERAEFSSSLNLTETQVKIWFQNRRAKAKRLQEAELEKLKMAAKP

In order of rising binding signal:
1. CCGGCTAG  9.32 upbm affinity estimate (log intensity, higher = more binding, comparable within an allelic series)
2. AGCCCTCC  9.44 upbm affinity estimate (log intensity, higher = more binding, comparable within an allelic series)
3. CGCGGTGC  9.52 upbm affinity estimate (log intensity, higher = more binding, comparable within an allelic series)
4. GGCGCGCC  10.1 upbm affinity estimate (log intensity, higher = more binding, comparable within an allelic series)

biological target: ALX3 (Homo sapiens, UniProt O95076 139-225); experiment: PBM; 200 nM protein, PBS; settings: dsDNA, one strand shown
Sequence (O95076 139-225): as the sequence (O95076 139-225 N203Q) above, with Q65N counted along it

In order of rising binding signal:
1. CAGCCTTC  7.49 upbm affinity estimate (log intensity, higher = more binding, comparable within an allelic series)
2. AGCAGCCC  7.62 upbm affinity estimate (log intensity, higher = more binding, comparable within an allelic series)
3. AGCCCTCC  7.83 upbm affinity estimate (log intensity, higher = more binding, comparable within an allelic series)
4. TAAGATGA  9.17 upbm affinity estimate (log intensity, higher = more binding, comparable within an allelic series)
5. TAATTTAA  12.4 upbm affinity estimate (log intensity, higher = more binding, comparable within an allelic series)
